According to the supplement of paper PMC6555819:

Tests used:
Assay in all cases: PBM binding z-score (relative to random genomic background probes); higher = stronger binding; sequences stand for … in GC…GCGATTGACAGCGTAGAATGAAGG
[1] = test system: FXR:RXRa (NR concentration 270 nM, RXRa partner concentration 90 nM)
How it was run: (§1)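 Binding buffer was PBS pH 7.4 with 2% milk, 0.02% Triton X-100, 1 mM DTT, 0.2 mg/mL BSA and 0.4 mg/ml salmon testes DNA. In it, ligand-free nuclear receptor dimers were incubated 1 h on custom Agilent 4×180K protein-binding microarrays carrying double-stranded probes. Antibodies against each partner (one per run) detected binding, and z-scores were calculated against random background probes after regression normalization of scanned fluorescence.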

[2] = test system: LXRa:RXRa (NR concentration 270 nM, RXRa partner concentration 90 nM)
How it was run: as §1

[3] = test system: LXRa homodimer (NR concentration 270 nM)
How it was run: as §1

[4] = test system: LXRb:RXRa (NR concentration 270 nM, RXRa partner concentration 90 nM)
How it was run: as §1

[5] = test system: LXRb homodimer (NR concentration 270 nM)
How it was run: as §1

[6] = test system: PPARa:RXRa (NR concentration 270 nM, RXRa partner concentration 90 nM)
How it was run: as §1

[7] = test system: PPARg:RXRa (NR concentration 180 nM, RXRa partner concentration 90 nM)
How it was run: as §1

[8] = test system: PPARg:RXRa 270nM:90nM, anti-RXR (NR concentration 270 nM, RXRa partner concentration 90 nM)
How it was run: as §1

[9] = test system: PPARg:RXRa 30nM:10nM, anti-RXR (NR concentration 30 nM, RXRa partner concentration 10 nM)
How it was run: as §1

[10] = test system: PPARg:RXRa 90nM:30nM, anti-RXR (NR concentration 90 nM, RXRa partner concentration 30 nM)
How it was run: as §1

[11] = test system: PPARg:RXRa DBDmut IVT, anti-RXR (DBD mutation: RXRa K156A/R161A, NR concentration 270 nM, RXRa partner concentration 90 nM)
How it was run: as §1

[12] = test system: PPARg:RXRa IVT, anti-PPARg (NR concentration 270 nM, RXRa partner concentration 90 nM)
How it was run: as §1

[13] = test system: PPARg DBDmut:RXRa IVT, anti-PPARg (DBD mutation: PPARg1 K132A/R137A, NR concentration 270 nM, RXRa partner concentration 90 nM)
How it was run: as §1

[14] = test system: PPARg DBDmut IVT, anti-PPARg (DBD mutation: PPARg1 K132A/R137A, NR concentration 270 nM)
How it was run: as §1

[15] = test system: PPARg homodimer (NR concentration 180 nM)
How it was run: as §1

[16] = test system: PXR:RXRa (NR concentration 270 nM, RXRa partner concentration 90 nM)
How it was run: as §1

[17] = test system: PXR homodimer (NR concentration 270 nM)
How it was run: as §1

[18] = test system: RARa:RXR (NR concentration 270 nM, RXRa partner concentration 90 nM)
How it was run: as §1

[19] = test system: RARa homodimer (NR concentration 270 nM)
How it was run: as §1

[20] = test system: RARb:RXRa (NR concentration 270 nM, RXRa partner concentration 90 nM)
How it was run: as §1

| Sequence | PBM binding z-score [1] | PBM binding z-score [2] | PBM binding z-score [3] | PBM binding z-score [4] | PBM binding z-score [5] | PBM binding z-score [6] | PBM binding z-score [7] | PBM binding z-score [8] | PBM binding z-score [9] | PBM binding z-score [10] | PBM binding z-score [11] | PBM binding z-score [12] | PBM binding z-score [13] | PBM binding z-score [14] | PBM binding z-score [15] | PBM binding z-score [16] | PBM binding z-score [17] | PBM binding z-score [18] | PBM binding z-score [19] | PBM binding z-score [20] |
| --- | --- | --- | --- | --- | --- | --- | --- | --- | --- | --- | --- | --- | --- | --- | --- | --- | --- | --- | --- | --- |
| TAGCCTAGGTCATTCAGGGGCCGGTATAGAAAGC | 4.65 | 3.59 | 1.03 | 2.73 | 1.63 | 3.57 | 1.87 | 2.46 | 0.494 | 1.41 | 1.8 | 2.62 | 0.426 | -0.644 | 1.79 | 2.11 | -0.0709 | 3.04 | -0.178 | 3.79 |
| TCAGATAGGTAAAAGGTGAAAGTCGGTGTGGTAA | 2.12 | 1.87 | 0.408 | 2.01 | 0.00585 | 4.67 | 6.03 | 6.8 | 6.55 | 7.29 | 3.61 | 3.39 | 0.424 | 0.558 | 1.78 | 1.84 | 0.95 | 2.63 | 1.51 | 2.02 |
| CCTACTGGGCCACGAAGGGTCATTGATTCAGTGA | 2.42 | 2.97 | 0.54 | 2.41 | -0.798 | 3.68 | 3.11 | 3.45 | 1.17 | 2.58 | 4.42 | 5.28 | -0.0977 | -1.2 | 1.51 | 3.23 | 0.0111 | 3.46 | 0.673 | 2.82 |
| GGAACGAGCGCATTCGAGTTGATAGCATGGCGAT | -1.63 | -0.936 | -0.9 | -1.41 | -1.24 | -1.94 | 0.379 | -1.09 | -0.954 | -1.27 | -0.641 | -0.81 | -0.918 | -0.781 | -1.13 | -0.904 | -0.628 | -1.29 | -0.875 | -1.26 |
| TCATATAGGTAAAGGTGAAAGTAGAACGATATGA | 1.05 | 1.4 | -0.101 | 1.28 | 0.0204 | 3.29 | 4.62 | 4.54 | 4.45 | 4.86 | 4.02 | 4.56 | 2.33 | 2.14 | 1.55 | 1.08 | -0.104 | 1.42 | 0.341 | 2.02 |
| TGAATGAGGTTATAACATCAGGGAACGTTGCAAA | 1.52 | 1.46 | -0.281 | 1.2 | -0.639 | 2.52 | 1.12 | 1.54 | 0.946 | 1.41 | 0.822 | 1.57 | 1.79 | 0.499 | 0.614 | 0.813 | -0.514 | 1.4 | 0.248 | 1.04 |
| CATACAGGCTCAGCTAGGCCAGAGTAGGGACGGC | -0.48 | -0.677 | -0.674 | -1.16 | -0.846 | -0.795 | 0.181 | -0.549 | -0.529 | -0.694 | -0.65 | -0.492 | 0.0955 | -0.224 | 0.112 | -0.899 | -0.356 | -0.727 | -0.19 | -0.283 |
| CGTCCAATGTCAATGCTAGGTCAGTGAAAGCATT | 0.511 | 0.781 | 0.797 | 0.644 | -0.123 | 1.01 | -0.028 | 0.117 | -0.386 | 0.0802 | 0.333 | 0.858 | -0.586 | -0.143 | 0.93 | 0.655 | -0.0465 | 1.27 | -0.0899 | 2.17 |
| AGAACGAGGGCACGCTGACTTGATAGCAGAGTAG | 0.758 | 0.896 | -0.482 | 0.363 | -0.85 | 2.31 | 2.29 | 1.85 | 0.503 | 1.18 | 3.96 | 4.19 | 0.288 | 0.937 | -0.0871 | 0.461 | -0.269 | 0.898 | -0.516 | 2.44 |
| GCTATAAGTTGAAAGGGCAACCGAATGATTCTCG | 1.08 | 1.24 | 0.185 | 1.23 | -0.471 | 3.05 | 2.26 | 3.37 | 1.46 | 3.15 | 0.434 | 0.831 | 0.223 | 0.266 | 1.11 | 1.41 | 0.107 | 2.56 | 0.129 | 2.46 |
| AGAATGAGGTTAAGATCAGGGGAACAGAATACAT | 2.39 | 1.58 | 0.0516 | 1.98 | 0.284 | 3.55 | 2.33 | 2.48 | 0.75 | 1.88 | 3.34 | 2.63 | 1.57 | 0.78 | 1.05 | 1.43 | 0.765 | 2.02 | 0.798 | 1.95 |
| AGTCAAAGTTCATCTAGGTAACGGAAGATATGCT | 6.87 | 6.02 | 4.37 | 3.7 | 1.73 | 4.86 | 6.85 | 6.48 | 3.55 | 5.62 | 0.826 | 4.12 | 1.91 | 0.45 | 3.26 | 5.42 | 7.16 | 3.87 | 2.15 | 4.94 |
| TCTTGCAGATCAATAGAGGTTAAGAAAGTGCGCT | 0.606 | 3.34 | 0.219 | 2.04 | -0.44 | 1.9 | -0.17 | 1.1 | 1.84 | 1.35 | 0.862 | 0.37 | 0.336 | -0.0409 | -0.12 | 3.03 | 0.036 | 1.91 | -0.478 | 0.805 |
| CAGCCTAGGTTAGGGCCAGTATAGGAGGAACGTT | -0.436 | -0.473 | -0.564 | -0.633 | -1.42 | -0.175 | 0.211 | -0.361 | -0.521 | -0.278 | -0.289 | -0.377 | -1.05 | -1.1 | -1.26 | -0.636 | -0.655 | -0.399 | -0.834 | 0.516 |
